Results as given in paper PMC4552634, “A New Set of Chemical Starting Points with Plasmodium falciparum Transmission-Blocking Potential for Antimalarial Drug Discovery” (PLoS ONE, 2015).
Read-outs that look alike come from different tables or passages of the source. Out of some 13,000 compounds screened, about 3,200 (25%) showed an effect of 50% or more. The list shows a part of the results.

Test system: P. falciparum stage V gametocytes
Design: BacTiter-Glo ATP luminescence viability of purified stage V gametocytes in 384-well plates, per cent inhibition versus DMSO
Conditions: 48 h, 5 µM, inhibitor

| SMILES | % Inhibition | % Inhibition (% Inhibition) |
| --- | --- | --- |
| Cc1ccc(C(=O)NCC2CCN(c3ccc(C(F)(F)F)cc3NC(=O)c3ccco3)CC2)cn1 [TCMDC-134179] | 52.48% | – |
| CN1C(=CC(=O)NC(=O)c2ccccc2)C(C)(C)c2ccccc21 [TCMDC-136649] | 14.63% | – |
| COc1ccccc1CN1CCC(CNC(=O)c2cc(-c3ccc(N(C)C)cc3)cs2)C1.O=C(O)C(F)(F)F (stereo not drawn) [TCMDC-134451] | 95.05% | – |
| CC1=C(C(=O)Nc2cc3cn[nH]c3cc2F)C(c2cccc(O)c2F)CC(=O)N1 (stereo not drawn) [TCMDC-136296] | 76.63% | – |
| N=C(N=C(NCCCCCCNC(=NC(=N)Nc1ccc(Cl)cc1)N1CCCCC1)N1CCCCC1)Nc1ccc(Cl)cc1 [TCMDC-131811] | 119.8% | – |
| CCc1cc2c(Sc3nc4ccccc4[nH]3)ncnc2s1 [TCMDC-124553] | 60.6% | – |
| CNC(=O)c1ccccc1Nc1nc(Nc2ccc(CCN3CCN(C)CC3)cc2)ncc1Cl [TCMDC-133800] | 8.334% | – |
| CN(C)CCOc1cc(NC(=O)Nc2cccc([N+](=O)[O-])c2)ccc1I [TCMDC-139158] | 11.15% | – |
| CC(C)c1ccc2[nH]c(C(=O)NC3CCC(N4CCCc5ccc(C#N)cc5C4)CC3)cc2c1 (stereo not drawn) [TCMDC-133503] | -23.75% | – |
| FC(F)(F)c1ccc2[nH]c(-c3cccc(-c4cccc(CNCC5CCCO5)c4)c3)nc2c1.O=C(O)C(F)(F)F (stereo not drawn) [TCMDC-133102] | -56.01% | – |
| CNC(=O)COC(=O)c1c2c(nc3ccccc13)C(=Cc1ccc3c(c1)OCO3)CCC2 [TCMDC-123900] | 4.246% | – |
| O=C(Nc1cccc(-c2cccc(-c3nc4ccccc4[nH]3)c2)c1)Nc1ccc(F)c(F)c1F [TCMDC-133226] | -1.107% | – |
| CCN(CC)CCN(Cc1ccc(-c2ccc(C(F)(F)F)cc2)cc1)C(=O)Cn1c(CCc2ccc(F)c(F)c2F)nc(=O)c2cccnc21 [TCMDC-141002] | 20.31% | – |
| N#Cc1cccc(C(O)C2CN(CCC3CCCCC3)CCC2(O)c2ccccc2)c1 (stereo not drawn) [TCMDC-131999] | -28.27% | – |
| O=C(Nc1ccc(-c2csc(-c3nc4ccccc4[nH]3)c2)cc1)Nc1ccsc1 [TCMDC-133207] | -12.45% | – |
| CC(C)N1CCC(N(Cc2ccc(-c3ccc(C(F)(F)F)cc3)cc2)C(=O)Cn2c(CCc3cccc(F)c3F)cc(=O)c3cn(C)nc32)CC1 [TCMDC-136048] | 117.7% | – |
| O=S(=O)(NCCN1CCCC1)c1ccc(-c2ccc(CNCc3ccccc3)cc2)s1 [TCMDC-132233] | 71.01% | – |
| c1ccc2sc(Sc3ncnc4sccc34)nc2c1 [TCMDC-125539] | 99.53% | – |
| CN(C)c1ccc(-c2nnc(Sc3ccc(C#N)c([N+](=O)[O-])c3)n2Cc2ccco2)cc1 [TCMDC-135611] | 2.069% | – |
| COc1ccc2nccc([C@@H](O)CN3CCC(NC(=O)Cc4cc5ccccc5s4)CC3)c2c1 [TCMDC-141033] | -11.21% | – |
| N#Cc1ccc2[nH]cc(-c3cn4cc(SC5CCCC5)ccc4n3)c2c1 [TCMDC-134705] | -50.98% | – |
| CC(C)[C@H](NC(=O)c1ccc(O)c(-c2ccc(Cl)c(Cl)c2)c1)C(=O)NCCN1CCCC1 [TCMDC-140828] | 38.9% | – |
| NC(=O)c1cccc(CNCc2ccc(-c3cccc(-c4nc5ccccc5[nH]4)c3)cc2)c1.O=C(O)C(F)(F)F [TCMDC-132570] | 70.11% | – |

| SMILES | % Inhibition | % Inhibition (% Inhibition) |
| --- | --- | --- |
| COc1ccc(-c2ccc([N+](=O)[O-])cc2C(=O)NCC(C)Oc2ccc(C(F)(F)F)cc2)cc1 (stereo not drawn) [TCMDC-132304] | 94.55% | – |
| COc1ccc2ncc(Cl)c([C@@H](O)CN3CCC(NCc4cc5c(cn4)OCCO5)CC3)c2c1 [TCMDC-135470] | 13.81% | – |
| CN(C)CCOc1cc(O)c2c(c1)OC(C)(C)C=C2c1cccs1 [TCMDC-131331] | -14.82% | – |
| CC(CCON1C(N)=NC(N)=NC1(C)C)c1ccc(Cl)cc1 (stereo not drawn) [TCMDC-131721] | 15.12% | – |
| Cc1cc(NC(=O)Nc2ccc3ccn(C)c3c2)c2ccccc2n1 [TCMDC-140057] | 10.89% | – |
| COc1cncc(/C=C/c2cncc(C(=O)NCCc3ccc(Cl)cc3Cl)c2)c1 [TCMDC-134508] | -1.142% | – |
| COc1ccc(CCC(C)N2CC(N)C(c3cn(C)c4cnccc34)C2)cc1 (stereo not drawn) [TCMDC-124826] | 30.72% | – |
| COc1ccc2nccc([C@@H](O)CN3CCC(NC(=O)c4ccc(Oc5ccccc5)cc4)CC3)c2c1 [TCMDC-141028] | -18.23% | – |
| CCCNCc1ccc(-c2ccc(CN(Cc3ccc4c(c3)OCO4)C(=O)Cc3cccnc3)cc2)nc1 [TCMDC-141529] | 106.5% | – |
| COc1ccc2ncc(F)c([C@H](O)CN3CCC(NCc4ccc5c(c4)NC(=O)CS5)CC3)c2c1 [TCMDC-135827] | 14.82% | – |
| COc1cc2nc(NCc3cccc(CNC(=O)c4ccc(-c5ccc(C(C)=O)cc5)cc4)c3)nc(N)c2cc1OC.O=C(O)C(F)(F)F [TCMDC-138177] | 117.9% | – |
| O=C(CCCCCNC(=O)c1ccc(O)c(-c2ccc(Cl)c(Cl)c2)c1)NCCN1CCCCC1 [TCMDC-140856] | 8.201% | – |
| N=c1n(CCN2CCCCC2)c2ccccc2n1CC(O)c1ccc(Cl)c(Cl)c1 (stereo not drawn) [TCMDC-124064] | 91.16% | – |
| CC1(C)N=C(N)N=C(N)N1OCCCOc1ccc([N+](=O)[O-])cc1 [TCMDC-131610] | 2.796% | – |
| CCCC[C@@H](C(=O)NCc1ccccc1C(F)(F)F)N1C(=O)CCC1C(=O)Nc1ccc([N+](=O)[O-])cc1 (stereo partly drawn) [TCMDC-141409] | 20.34% | – |
| COc1ccc2cc(-c3nc(-c4c(Cl)cccc4Cl)[nH]c3-c3ccnc(NCCC4CCCN4C)c3)ccc2c1 (stereo not drawn) [TCMDC-141248] | 70.07% | – |
| O=C(Nc1ccon1)c1cc(-c2cccnc2)nc2ccc(Br)cc12 [TCMDC-125217] | -5.67% | – |
| CC(=O)Nc1cccc(CNc2cc(C)nc(Nc3ccc(C)cc3)n2)c1 [TCMDC-133461] | 27.64% | – |
| COc1cc(O)c2c(=O)c(OC)c(-c3cccc(Cl)c3OC3O[C@H](CO)[C@@H](O)[C@H](O)[C@H]3O)oc2c1OC (stereo partly drawn) [TCMDC-131699] | 3.846% | – |
| COc1ccc(-c2ccc(NC(=O)c3cccc(Cl)c3)cc2)cc1CN1CCN(C)CC1 [TCMDC-132526] | 82.79% | – |
| CC(=O)Nc1cccc(C(=O)Nc2cccc(-c3ccc(-c4nc5cccc(C)c5[nH]4)s3)c2)c1 [TCMDC-132144] | 10.52% | – |
| CCCc1cc(N2CCC(N3CCCC3)CC2)nc(Nc2ccc(OC)cc2)n1 [TCMDC-132387] | 2.102% | – |
| O=C(/C=C/c1ccc(Cl)c(Cl)c1)NCCCCCN1CCCN(C(=O)Nc2ccc(F)c(Cl)c2)CC1 [TCMDC-135755] | -45.85% | – |

| SMILES | % Inhibition | % Inhibition (% Inhibition) |
| --- | --- | --- |
| CCn1c(SCc2ccc(F)cc2)nc2sc3c(c2c1=O)CCN(C)C3 [TCMDC-124551] | 44.44% | – |
| CCCC1N=C(N)N=C(N)N1c1ccc(C)cc1 (stereo not drawn) [TCMDC-131297] | 8.167% | – |
| O=c1[nH]c2c(cc1CNC1CCCCC1)c(-c1ccc(F)cc1)nn2-c1ccccc1 [TCMDC-125352] | 14.87% | – |
| FC(F)(F)c1cccnc1N1CCC(Nc2nc3ccc(Cl)cc3[nH]2)CC1 [TCMDC-135644] | -32.98% | – |
| CC(CNC(=N)c1cccc(C(=N)NCC(C)Oc2cccc(C3CCCCC3)c2)n1)Oc1cccc(C2CCCCC2)c1.Cl (stereo not drawn) [TCMDC-137455] | 116.2% | – |
| COc1ccc2c(NN=Cc3cccc(C)n3)ccnc2c1 [TCMDC-142031] | -34.06% | – |
| CC(C)c1cccc(C(NC(=O)[C@H]2Cc3ccccc3CN2C(=O)c2cccc(N3CCOCC3)c2)C2CCCC2)c1 (stereo partly drawn) [TCMDC-138264] | 2.743% | – |
| Cc1[nH]c(CNCCCNc2cc(=O)c3ccccc3[nH]2)c(Br)c1Br [TCMDC-139780] | -12% | – |
| COC(=O)c1cccc(CNCc2cccc(-c3csc(-c4nc5ccccc5[nH]4)c3)c2)c1 [TCMDC-132943] | -44.21% | – |
| CC(C)COc1ccc(Cl)cc1Cc1ccc(-c2nc3ccc(C(F)(F)F)cc3[nH]2)o1 [TCMDC-136563] | 61.92% | – |
| Cc1cnc(CN(Cc2ccc(-c3ccc(CNCCc4ccc(S(C)(=O)=O)cc4)cn3)cc2)C(=O)c2nn(-c3ccccc3)nc2C)cn1 [TCMDC-141522] | -18.48% | – |
| COCCn1c(C)nc2ccccc2c1=O [TCMDC-124916] | -2.427% | – |
| Cc1cc(F)ccc1-c1nc(Nc2ccncc2)c2ccn(C)c2n1 [TCMDC-141231] | -13.59% | – |
| N#Cc1ccc(NC(=O)c2ccc(C(=O)NCCCCN3CCC(c4ccc5c(c4OCCOC4CCCCO4)CCCC5)CC3)cc2)cc1 (stereo not drawn) [TCMDC-138789] | 80.58% | – |
| O=c1cc(NCCCNC2CCc3c(Cl)cc(Cl)cc32)[nH]c2ccccc12 (stereo not drawn) [TCMDC-139485] | 17.36% | – |
| CC(O)C1CCCCN1C(=O)c1ccc(-c2ccc(-c3nc4cc(F)ccc4[nH]3)cc2)cc1 (stereo not drawn) [TCMDC-132338] | 65.53% | – |
| COc1c(C2CCN(CCCCNC(=O)c3ccc(-c4ccc(NC(=O)C(F)(F)F)cc4)cc3)CC2)ccc2c1CCCC2 [TCMDC-134380] | 96.81% | – |
| FC(F)(F)c1ccc(CNC2CCN(CC3CCCCC3)CC2)cc1 [TCMDC-141661] | -50.93% | – |
| Cn1nc(-c2cccc(CNCc3ccccc3)c2)c2cnc(NC3CCCC3)nc21 [TCMDC-134839] | -3.994% | – |
| OC(CNC12CC3CC(CC(C3)C1)C2)c1cccc(C(F)(F)F)c1 (stereo not drawn) [TCMDC-131509] | -56.01% | – |
| C=CCc1cccc(CN2CCC(c3cc(=O)[nH]c(-c4ccccn4)n3)CC2)c1O [TCMDC-124851] | 46.78% | – |
| CCC1CN2CCc3c([nH]c4ccccc34)[C@@H]2C[C@@H]1CC1NCCc2cc(OC)c(OC)cc21 (stereo partly drawn) [TCMDC-142008] | – | -47.66% |
| c1ccc(Oc2ccc(Nc3ccnc4cc(-c5csc(CN6CCCCC6)n5)ccc34)cc2)nc1 [TCMDC-138428] | -35.56% | – |
